Data taken from PubChem BioAssay AID540333 (Southern Research Specialized Biocontainment Screening …, 2011).
Screen size: about 10,000 compounds; about 320 (3.2%) were called active. Rule as the data show it: active = CPE inhibition mostly above about 9.1% (no sharp cut-off); inactive = mostly below about 7.2%. Only a selection was taken, and actives are over-represented in it overall.

Assay: antivirals protecting cells from dengue CPE – CPE readout, HTS (AID 540333)
Details: Dengue virus CPE inhibition in host cells, at 20 µM; stronger effect = higher value

| Structure (SMILES) | CPE inhibition |
| --- | --- |
| Cc1ccc(-c2nc(N)sc2CC(=O)OCC(=O)NCC2CCCO2)cc1 (stereo unspecified) | inactive |
| CC(Sc1nnc(NCc2ccccc2)s1)C(=O)Nc1ccc2c(c1)C(=O)c1ccccc1C2=O (stereo unspecified) | 4.04% (inactive) |
| Cc1ccc(SCC(=O)NCc2ccncc2)cc1 | inactive |
| O=C(CSc1nc2ccccc2s1)Nc1cc(S(=O)(=O)N2CCOCC2)ccc1O | inactive |
| Cc1ccc2[nH]c(=O)cc(C(=O)OCC(=O)c3ccccc3)c2c1 | inactive |
| Cc1ccc(/C=C/C(=O)OCC(=O)Nc2ccccc2Sc2ccccc2)cc1 | inactive |
| CNC(=S)Nc1cc(Cl)ccc1Oc1ccccc1 | 0.98% (inactive) |
| O=C(Nc1cc(S(=O)(=O)Nc2ccc(Cl)cc2)ccc1N1CCCCC1)c1ccc(F)cc1Cl | inactive |
| CSCCC(NS(=O)(=O)c1ccc(Cl)cc1)C(=O)OCc1cccc(Cl)c1 (stereo unspecified) | 12% (active) |
| CC(=O)c1ccc(NC(=O)CN2C(=O)/C(=C/C=C/c3ccccc3)SC2=S)cc1 | 0.165% (inactive) |
| Nc1nonc1C(=O)NCCNS(=O)(=O)c1ccc(F)cc1 | inactive |
| CCN(C(=O)COC(=O)c1cc(NS(=O)(=O)c2ccc(Cl)c([N+](=O)[O-])c2)ccc1O)C1CCCCC1 | 17.4% (active) |
| Cc1ccc(/C=N/n2c(C)cc(C)c(C#N)c2=O)o1 | 1.26% (inactive) |
| CCOC(=O)c1c(C)[nH]c(C)c1C(=O)CSc1nc2ccccc2c(=O)n1-c1ccc(C)cc1 | inactive |
| CSc1ccc(/C=C(\C#N)C(=O)NC2CCCCC2C)cc1 (stereo unspecified) | 18.5% (active) |
| COc1cccc(SCc2noc(C(=O)NCCN(C)C)c2C(=O)NCCN(C)C)c1 | 0.54% (inactive) |
| Cc1cccn2c(=O)c(/C=C(\C#N)C(=O)NCc3ccco3)c(N3CCCC(C)C3)nc12 (stereo unspecified) | 11.3% (active) |
| COCCNC(=S)N1CCc2cc(OC)c(OC)cc2C1COc1ccc(C(C)C)cc1 (stereo unspecified) | 15.5% (active) |
| Cc1ccc(-n2c(SCC(=O)Nc3ncc(Cl)cc3Cl)nc3ccccc32)cc1 | 14.9% (active) |
| CCc1nc(C#N)c(N2CCOCC2)o1 | 0.655% (inactive) |
| COc1ccc(C2=NN(C(=O)CSc3nc4ccccc4s3)C(c3ccc(OC)cc3)C2)cc1 (stereo unspecified) | 2.96% (inactive) |
| O=C1COc2cc(ccc2[N+](=O)[O-])Oc2ccc(cc2Cl)C(=O)CCCCO1 | inactive |
| CCOc1ccccc1NC(=S)NNS(=O)(=O)c1c(C)cc(C)cc1C | inactive |
| COc1cc(CN(C2CCCCC2)S(=O)(=O)c2ccc(S(=O)(=O)N(C)C3CCCCC3)cc2)cc(OC)c1OC | inactive |
| Cc1ccc2nc(N3CC(=O)Nc4ccccc43)nc(-c3ccccc3)c2c1 | 1.55% (inactive) |
| CC(C)(C)c1ccc(S(=O)(=O)N2CCSC2)cc1 | 0.03% (inactive) |
